# HCMV antiviral: inhibitors of human cytomegalovirus. activity change, negative = inhibition, % at 57.5 µM. 410,000 tested, 4.5% active. HFF cells, HCMV-luciferase reporter, 72 h; hits give low values; in the data active means activity change below about -60%; inconclusive means no clear call, values can overlap the other calls; inactive means above about -39%
#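 After 16 h attachment at 37C, HFF cells received test compound and HCMV-luciferase (1 PFU/cell); reporter luminescence read 72 h later, data normalized against buffer-only and known inhibitor Salinomycin.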
# FMDV antiviral: blocks foot and mouth disease virus. FMDV antiviral cell-based qHTS. Potency, µM (titrated, usually from 57.9 µM), for the others: at the top dose activity change, negative = inhibition, actives largely listed as inhibitors. 410,000 tested, 1.2% active. AID 1159524; calls by dose curve; tested in HEK293T cells; further: read-out not given here; potency means the concentration at half of the fitted maximal effect; nearly all actives have a fitted effect of over 45% in size
# Vaccinia Venus: inhibitors of vaccinia virus (Venus reporter). Vaccinia virus Venus reporter expression, fluorescence. Potency, µM (titrated, usually from 36.5 µM), inactives show at the highest dose activity change, negative = inhibition, actives largely listed as inhibitors. 330,000 tested, 0.46% active. AID 720580; calls by dose curve; tested in A549 cells; further: potency means the concentration at half of the fitted maximal effect; nearly all actives have a fitted effect of over 30% in size
# Sm TGR inh: S. mansoni TGR enzyme inhibition. Q962Y6. purified TGR, DTNB reduction, TNB absorbance 405 nm. Potency, µM (highest dose often 114 µM), for inactives: at the top dose activity change, negative = inhibition, actives largely listed as inhibitors. 360,000 tested, 3% active. AID 485364; further: potency means the concentration at half of the fitted maximal effect; nearly all actives have a fitted effect of over 60% in size
#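 First, TGR (20 nM dispensed) and NADPH were mixed with compound. Second, a 15 min room-temperature incubation followed. Third, further NADPH and then DTNB were added to start the reaction. Finally, TNB absorbance was monitored kinetically.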
# HCV inhibitor: inhibitors of hepatitis C virus infection; Huh7.5.1 HCVcc-Cre infection, luciferase reporter, 44 h; Potency, µM (series often up to 41.8 µM), without a hit: top-dose activity change, negative = inhibition, hits mostly inhibitors; AID 651820; 340,000 tested, 3.4% active; further: potency means the concentration at half of the fitted maximal effect
#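 Luciferase read-out (15 sec integration) after a 15 min room-temperature substrate step quantifies HCVcc-Cre infection. Cells, 1,000 per well, had compound added 4 h post-plating, then virus at ~0.5 moi, and were cultured 44 h.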
# Vaccinia mCherry: inhibitors of vaccinia virus infection (mCherry reporter signal); Vaccinia virus mCherry reporter infection, fluorescence; Potency, µM (highest dose often 36.5 µM), without a hit: at the highest dose activity change, negative = inhibition, usual class: inhibitors; 310,000 tested, 0.63% active; calls by dose curve; tested in A549 cells; further: potency means the concentration at half of the fitted maximal effect; nearly all actives have a fitted effect of over 35% in size
# The depositor's hits bear a star; i = inactive; ? = inconclusive; nt = no result shown; + = active, no number; ! = repeats disagree. A selection: hits, their analogues and other compounds. The true share with any hit is near 9.3%. Unless noted, the call rests on the fitted dose curve; in most records, active means well fitted curve in the direction sought with a large enough effect; inconclusive means small, poorly fitted or top-dose-only effect, or another doubt; inactive means no such curve, though single readings can be large; an effect the other way counts as inactive or inconclusive. On the % scale 0 is the no-effect control and ±100 the full control effect.
SMILES,HCMV antiviral,FMDV antiviral,Vaccinia Venus,Sm TGR inh,HCV inhibitor,Vaccinia mCherry
CCCN(CCC)c1nc(C)cc(C(C#N)c2nc3ccccc3o2)n1 (stereo not given),nt,nt,nt,-7.6%,4.9%,nt
Cc1ccc(-n2c(O)c(C=NCc3ccccn3)c3ccccc3c2=O)cc1,-65.3*,-21.5%,-24.1%,-5.1%,?,-2.1%
CCc1ccc(NC(=O)CSc2nc3ccccc3c(=O)n2CCCN2CCC(C)CC2)cc1,-107.6*,?,?,-1.2%,?,?
COCCCNC(=O)C[C@H]1C[C@H](C(=O)N2CCCCC2)[C@@]2(C)c3[nH]c4ccc(Cl)cc4c3CCN2C1=O,-33.1,-24.4%,0.0%,nt,-17.6%,-10.6%
Cc1oc2cc3oc(=O)c(CC(=O)NCCC(=O)O)c(C)c3cc2c1C,-16.6,-1.6%,-6.6%,5.8%,11.9%,-24.0%
CCC[C@H]1CN(c2ccc(Br)cc2)C(=O)[C@@H]1CC(=O)Nc1ccccc1,12.0,21.0%,-16.1%,nt,nt,12.9%
CC1(C)NC(=O)[C@H]2CCCN21,5.7,-1.2%,-7.1%,nt,11.6%,i
CN(CC(=O)Nc1c(Cl)cccc1Cl)C(=O)Cc1ccsc1,0.4,-8.5%,-8.2%,nt,12.9%,-19.7%
CCN1/C(=C/c2sc(-c3ccccc3C)c[n+]2C)Sc2ccccc21,-96.7*,11.2µM*,?,4.2%,3.55µM*,?
COc1cccc(-c2cc3nc4c(c(N5CCC6(CC5)OCCO6)n3n2)CCC4)c1,7.8,-8.7%,nt,nt,15.8µM*,nt
C[n+]1ccc(/C=C/c2ccc(Br)cc2)cc1,-63.3*,-14.7%,?,1.8%,?,?
CCOC(=O)C(C)Sc1nc(-c2ccco2)cc(C(F)(F)F)c1C#N (stereo not given),-6.7,?,-0.1%,22.4µM*,-19.0%,-14.3%
COc1cccc(-c2nnc(SCC(=O)NCc3ccc4c(c3)OCO4)n2Cc2ccco2)c1,-3.1,-13.1%,-1.7%,44.7µM*,-5.8%,nt
O=C1C=C2C=C[C@@H]3CC2(O1)[C@H]1CCCCN31,-94.3*,?,-24.7%,?,?,?
COc1ccc(N2CCN(C(=O)c3ccc(CNS(=O)(=O)c4ccc(C)cc4)cc3)CC2)cc1,?,-28.5%,-26.2%,3.4%,12.6µM*,-23.2%
COc1ccc(CCNC(=O)CSc2nc(N)c(C#N)c(-c3cccs3)c2C#N)cc1OC,42.2,-24.7%,-16.3%,13.6%,nt,-20.4%
CN(C)S(=O)(=O)c1ccc(N2CCCC2)c(C(=O)Nc2ccccc2OC(F)F)c1,12.2,-8.0%,-18.5%,6.9%,-20.4%,-23.7%
COc1ccc(Cl)cc1NC(=O)CC1CCCC1,?,-11.7%,-9.0%,-10.6%,?,0.4%
COc1ccc(CNc2ncnc3cc(Cl)ccc23)cc1OC,-69.9*,?,-25.2%,0.8%,?,-14.6%
S=C(Nc1ccccn1)c1ccccn1,-81.9*,0.0%,?,-17.9%,13.1%,?
CCOC(=O)NNc1ccc2nonc2c1[N+](=O)[O-],nt,-25.3%,-0.5%,15.8µM*,?,i
CCCCCC(O)(CCN1CCCCC1)c1ccc(OCC)cc1 (stereo not given),4.0,-28.0%,-8.7%,1µM*,?,-21.8%
O=C(Nc1nccs1)c1ccc(S(=O)(=O)NCc2cccs2)cc1,?,nt,-28.6%,0.3%,10µM*,-17.3%
Cc1ccc(S(=O)(=O)N(C)C)cc1NC(=S)NC12CC3CC(CC(C3)C1)C2,-37.0,-27.7%,nt,-1.9%,?,nt
Cc1cnc(C(=O)NCc2c(C)ncc3c2CCN(C(=O)/C=C/c2cccs2)C3)cn1,nt,-8.1%,-5.7%,nt,nt,-13.9%
SMILES,HCMV antiviral,FMDV antiviral,Vaccinia Venus,Sm TGR inh,HCV inhibitor,Vaccinia mCherry
CC(C)c1nc2oc3c(NCCO)ncnc3c2c2c1COC(C)(C)C2,40.1,-9.4%,nt,1.0%,8.2%,nt
C=CCn1c(SCC(=O)NCc2ccc3c(c2)OCO3)nnc1-c1cccnc1,-24.9,1.9%,-0.1%,-1.1%,14.9%,i
CCC(=O)N1CCc2cc(Br)cc(S(=O)(=O)N3CCCC(C(=O)NCc4ccc(F)cc4)C3)c21 (stereo not given),17.5,59.5%,-0.1%,-4.0%,nt,-4.7%
CCCn1c(C)cc(C(=O)CN2C(=O)c3ccccc3S2(=O)=O)c1C,-86.4*,?,-12.9%,nt,nt,i
Cc1cccc(NC(=S)NC(=O)C2CC2)c1,nt,nt,nt,35.5µM*,nt,nt
CCOc1ccc(-n2c(CC)nc3ccccc3c2=O)cc1,-87.3*,-22.4%,-16.0%,-4.0%,0.6%,i
CN(C(=O)CN1C(=O)/C(=C/c2ccc(F)cc2)SC1=S)C1CCS(=O)(=O)C1 (stereo not given),-23.4,-9.1%,nt,11.2%,16.9%,nt
CS(=O)(=O)Nc1ccccc1C(=O)OCc1cc(=O)n2nc(C3CCCCC3)sc2n1,-36.4,-14.7%,-15.0%,2.5%,nt,-19.2%
CCc1ccc(C(C)NC(=S)NCc2ccc(F)cc2)cc1 (stereo not given),29.2,6.8%,-16.6%,3.4%,?,?
Cc1cc(C)n2nc(C(=O)OCC(=O)N3CC(C)CC(C)C3)nc2n1 (stereo not given),-30.9,1.6%,-3.9%,-7.5%,-8.6%,-14.1%
COc1ccc2cc(C(=O)N/N=C/c3sc4ccccc4c3O)ccc2c1,-98.1*,?,-18.4%,2.8%,?,-28.2%
COc1ccc(NC(=O)c2cc(S(=O)(=O)N3CCCCC3)c[nH]2)cc1Cl,?,-0.6%,-20.4%,-7.8%,4.6%,-14.8%
CC1(C)OC(=O)C(=NNc2ccc(C(=O)O)cc2)C(=O)O1,-90.0*,-10.9%,-7.0%,-2.5%,23.9%,-0.6%
COc1ccc(-c2cc(C(=O)N3CCN(C(=O)c4ccco4)CC3)[nH]n2)cc1,-0.2,-0.8%,nt,-3.5%,-6.8%,nt
O=C(CCn1c(=O)oc2ccccc21)N1CCN(c2ccc(F)cc2)CC1,24.8,-16.3%,-5.4%,?,12.2%,?
CC(=O)c1ccc(NC(=O)c2ccc(-c3nc(CSc4ccccc4)c(C)o3)cc2)cc1,-76.5*,?,?,?,nt,-29.0%
O=C(OCn1ncc(Cl)c(Cl)c1=O)c1ccc(C(F)(F)F)cc1,-86.1*,?,nt,0.0%,10µM*,nt
